Rows were chosen to be rich in hits. Some 5.1% of all compounds tested hit in one or more screens of this group.
S1P4 antag = antagonists of human S1P4 receptor; S1P4-expressing cells, antagonist mode, reporter read-out; inhibition, % at 4.98 µM; O95977; 220,000 compounds, 0.26% hits; in the data active = inhibition above about 29%;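 note: 0% = wells stimulated with agonist and 100% = vehicle wells without agonist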
RAM inhibit = yeast RAM network inhibition; S. cerevisiae dse1pr::URA3 reporter, 5-FOA growth OD615, 2 d; analog-sensitive cbk1-as2 kinase mutant strain; inhibition, % at 50 µM; 190,000 compounds, 1.8% hits; AID 868;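 active = inhibition above a set limit, 3 SD over mean compound inhibition, cut at about 8.4% in these data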;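 note: 0% = DMSO-only wells with no growth and 100% = 10 µM 1-NA-PP1 full growth; inhibition rescues growth on 5-FOA so higher OD means more RAM inhibition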
S1P3 antagonist = blocks the human S1P3 receptor; 170,000 compounds, 0.27% hits; CHO S1P3 NFAT-BLA reporter, FRET fluorescence, antagonist mode; inhibition, % at 4.98 µM; Q99500;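 active = inhibition above the plate cutoff, the mean inhibition of test wells on that plate plus 3 SD, cut at about 28% in these data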;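 note: cells challenged with S1P at its EC80 of 0.8 µM; blue over green emission ratio from cleaved BLA substrate after 4 h stimulation; 0% = S1P-stimulated wells and 100% = unstimulated DMSO-only wells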
ROMK mod = modulators of human ROMK potassium channel | P48048 | Tet-inducible ROMK, thallium flux fluorescence; actives lie on both sides | B-score at 10 µM | 130,000 compounds, 2% hits;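 active = signal ratio slope over the read window, or its plate-corrected B-score, at least 3 SD from the plate mean, either direction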;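 note: B-score of the F/F0 ratio slope over 7 to 12 s after thallium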
S1P4 agonist = agonists of human S1P4 receptor. AID 1509. 220,000 compounds, 0.35% hits. S1P4-expressing cell line, agonist reporter assay. activation, % at 4.98 µM; in the data active = activation above about 11%;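 note: 0% = DMSO vehicle and 100% = reference agonist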
KCC2 mod = modulates chloride dependent transport by human KCC2 | Q9H2X9 | KCC2 cells, thallium flux FluoZin-2 fluorescence | B-score of Tl+ flux slope (higher = more flux/activation; lower = inhibition) at 10 µM | 190,000 compounds, 2.2% hits | AID 1456;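 active = thallium flux slope and its plate-corrected score both differing from the plate sample mean at a set confidence after two filtering rounds, in either direction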;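 note: slope of fluorescence scaled to starting intensity during 10 to 20 s after thallium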
Target sequence (Q9H2X9 whole entry, looked up): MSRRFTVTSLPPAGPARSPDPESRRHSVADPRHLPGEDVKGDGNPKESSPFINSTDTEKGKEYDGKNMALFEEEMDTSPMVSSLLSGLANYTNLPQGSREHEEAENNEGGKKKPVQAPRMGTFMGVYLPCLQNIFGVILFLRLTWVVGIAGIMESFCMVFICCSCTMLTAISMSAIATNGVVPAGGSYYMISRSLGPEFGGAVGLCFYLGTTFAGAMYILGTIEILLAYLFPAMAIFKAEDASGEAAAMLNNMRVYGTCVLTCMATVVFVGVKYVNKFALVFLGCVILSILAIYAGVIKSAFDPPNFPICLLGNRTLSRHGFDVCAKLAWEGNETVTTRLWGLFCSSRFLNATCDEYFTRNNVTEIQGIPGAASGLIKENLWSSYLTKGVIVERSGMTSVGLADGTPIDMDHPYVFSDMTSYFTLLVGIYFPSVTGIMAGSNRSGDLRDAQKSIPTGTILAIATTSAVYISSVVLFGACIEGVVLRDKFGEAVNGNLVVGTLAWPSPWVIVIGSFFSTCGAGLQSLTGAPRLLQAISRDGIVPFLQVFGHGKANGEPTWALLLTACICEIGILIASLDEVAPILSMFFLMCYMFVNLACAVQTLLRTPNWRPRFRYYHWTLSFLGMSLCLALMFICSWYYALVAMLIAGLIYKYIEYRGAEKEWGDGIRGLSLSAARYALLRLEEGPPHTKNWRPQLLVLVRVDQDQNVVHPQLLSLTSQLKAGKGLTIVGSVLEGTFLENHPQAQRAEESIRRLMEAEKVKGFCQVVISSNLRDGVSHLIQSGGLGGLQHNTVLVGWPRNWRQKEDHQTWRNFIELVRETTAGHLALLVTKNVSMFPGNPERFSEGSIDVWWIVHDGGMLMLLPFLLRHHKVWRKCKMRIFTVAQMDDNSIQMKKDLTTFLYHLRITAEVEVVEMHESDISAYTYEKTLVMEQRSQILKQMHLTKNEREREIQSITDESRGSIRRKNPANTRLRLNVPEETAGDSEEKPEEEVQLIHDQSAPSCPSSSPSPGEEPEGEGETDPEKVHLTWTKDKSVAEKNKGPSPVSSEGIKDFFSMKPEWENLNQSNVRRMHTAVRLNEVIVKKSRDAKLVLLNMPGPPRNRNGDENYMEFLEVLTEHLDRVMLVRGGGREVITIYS
ROMK hit retest = human ROMK channel modulation, retest confirmation | shares compounds with ROMK mod | ROMK thallium flux, fluorescence ratio; hits give low values | normalized thallium flux (F/F0 slope) at 10 µM | 3,000 compounds, 54% hits | AID 1917;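 active = Flux at 10 µM at least 3 SD below or above vehicle control mean in one or both replicates; inconclusive = no clear call, values can overlap the other calls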
* marks the source's active call; other numbers are inactive results; i = inactive; ? = inconclusive; . = not tested or not shown.

SMILES	S1P4 antag	RAM inhibit	S1P3 antagonist	ROMK mod	S1P4 agonist	KCC2 mod	ROMK hit retest
COc1ccc(C2OC(=O)CC2C(=O)NCc2ccccc2Cl)cc1OC (stereo not given)	-19	1	-10	-10*	0	-0.045	0.078
Cc1cc(/C=N/NC(=O)c2ccsc2)c(C)n1-c1cnccn1	15	1	-11	0.19	2	0.59	0.078
COc1ccc(N2CCN(Cc3nc4ccsc4c(=O)[nH]3)CC2)cc1	-14	0	.	0.43	-3	-0.074	.
Cc1ccc(-n2c(-c3ccc(Br)cc3)c[n+]3c2CCc2ccc4cccnc4c2-3)cc1	-8	1	.	.	-2	-1.4	0.034*
COCc1cc(C)nc(SCC[N+](C)(C)CC(=O)Nc2cccc(C(F)(F)F)c2)c1C#N	-4	-1	-8	-2.6*	0	-0.052	0.059*
Cc1ccc(C#N)c(SCC(=O)Nc2nccs2)n1	-9	5	0	-0.00028	0	0.94	.
C=C(c1ccc(OC)cc1)c1ccc(OC)cc1	6	3	.	1.9*	-1	-1.1	0.079
CCCc1ccc(Oc2cn[nH]c2-c2ccc(O)c(C)c2O)cc1	-1	0	0	-4*	0	0.27	0.058*
O=C(Nc1c(C(=O)Nc2ccccc2)cnn1-c1ccccc1)c1ccco1	-5	6	-58	0.037	0	.	.
O=C(Nc1cccnc1)c1ccc(Cl)c(S(=O)(=O)N2CCCCCC2)c1	2	0	-9	.	-1	-1	?
c1ccc(-c2noc(CC3CCCCC3)n2)nc1	0	-1	-4	-0.25	6	0.55	.
COc1cccc(CC(NC(C)=O)C(=O)NC2CCN(c3c(Cc4ccccc4)c(C)nc4ncnn34)CC2)c1 (stereo not given)	15	1	-11	-0.74	-1	0.00078	0.093
COc1ccc(CNCCC(c2ccccc2)c2ccc3c(c2)OCO3)cc1 (stereo not given)	-4	0	.	.	0	0.84	0.053*
COC(=O)N/N=C1\CCCc2c(C)cc(C)cc21	-9	2	-3	.	-1	0.71	.
Oc1c(N=NC(=S)Nc2ccccc2F)c2ccccc2n1Cc1ccc(Cl)cc1	-8	4	-14	0.71	3	2.3	.
COC(=O)/C=C1/SC(=NC(=O)c2ccc(F)cc2)NC1=O	-5	.	3	.	0	0.84	0.048*
Cc1cc(C)n(-c2ccc(C(=O)Nc3nnc(C)s3)cc2)n1	-2	1	.	-0.03	0	1.1	.
Cc1cc(NC(=O)CSCC(=O)N(c2cccc(Cl)c2)C(C(=O)NC2CCCCC2)c2ccc(O)c(O)c2)no1 (stereo not given)	-11	1	-8	-4.8*	-1	0.12	0.056*
COc1cc2c(cc1OC)CN(c1nc(CN3CCCCC3)nc3sc4c(c13)CCCC4)CC2	0	0	-9	-2.6*	0	0.48	0.064*
CC(=O)c1ccc(O)c(CO)c1	-8	1	.	0.58	3	-0.22	0.086
O=c1c2cnn(-c3ccc(F)cc3)c2ncn1Cc1ccccc1	-14	3	.	0.057	2	0.85	.
COC(=O)c1cc(COC(=O)c2nc3nccc(C)n3n2)oc1C	-13	0	3	.	1	0.12	.
CCNC(=O)c1c(O)c2ccccc2[nH]c1=O	-27	1	-33	2.6*	0	0.081	0.089
CC(=O)Nc1ccc(NC(=O)Cc2ccc(S(=O)(=O)N3CCCCC3)s2)cc1	-11	1	-17	1.4	1	-0.47	.
COc1ccc(Cl)cc1NS(=O)(=O)c1ccc(OC)c(OC)c1	-10	0	.	-3.1*	1	-0.41	0.075
SMILES	S1P4 antag	RAM inhibit	S1P3 antagonist	ROMK mod	S1P4 agonist	KCC2 mod	ROMK hit retest
CC(C)(C)OC(=O)N[C@@H](Cc1ccccc1)[C@H](O)c1ccco1	.	.	.	.	.	0.0095	.
COc1ccc(NS(=O)(=O)c2cc(NC(=O)c3cc(F)c(F)c(F)c3F)ccc2N2CCCC2)cc1	-11	.	-6	.	-1	-0.096	0.084
Cc1oc(-c2cccc(Br)c2)[n+]([O-])c1C	14	1	-2	0.83	0	0.25	.
COc1ccccc1N1CCN(c2ccc(-c3ccccc3)nn2)CC1	-18	1	.	2.5*	0	-1.4	0.079
Oc1[nH]c2ccccc2c1N=NC(=S)N1CCOCC1	24	.	8	.	-2	.	.
CC1CCN(C(C(=O)NC2CCCCC2)c2cc3c(cc2[N+](=O)[O-])OCO3)CC1 (stereo not given)	4	0	1	-3.1*	0	0.34	0.06*
CCC1CCCCN1C(=O)COc1ccc(F)cc1 (stereo not given)	2	1	-11	-0.97	1	0.024	.
CCN(c1ccccc1)c1nc2nonc2nc1NCCO	6	.	8	.	2	-0.93	.
CCn1cc(C(=O)NCCc2ccccc2)c(=O)c2cc(S(=O)(=O)N3CCCC3)ccc21	-3	2	-4	-0.57	0	-0.76	.
CCSc1ccccc1C(=O)Nc1ccc(S(=O)(=O)NC(C)=O)cc1	1	1	-10	.	1	3.2	.
COc1cccc(C2CC(C(F)(F)F)n3nc(C(=O)Nc4c(C)n(C)n(-c5ccccc5)c4=O)cc3N2)c1 (stereo not given)	3	3	-16	-0.5	0	-0.1	.
COc1ccc(C2c3c(oc4ccc(Cl)cc4c3=O)C(=O)N2CCN2CCOCC2)cc1 (stereo not given)	-4	.	22	.	0	2.3	.
Cn1ccnc1Sc1ccc(/C=N/NC(=O)c2ccccc2O)cc1[N+](=O)[O-]	-6	2	-6	0.5	0	0.19	.
CCN(CC)CCOC(=O)c1ccc(NC(=O)c2ccc(Cl)c(S(=O)(=O)N3CCCCCC3)c2)cc1	-20	2	-2	-0.76	1	0.34	0.078
CCOc1ccc(N=C(C)c2ccccc2O)cc1	-6	1	-7	0.55	-1	-0.39	.
C/C(CC(=O)Nc1cccc(C(F)(F)F)c1)=N/NC(=O)C(=O)NCCO	-1	.	8	.	1	.	.
Cc1nn(Cc2ccccc2)c(Cl)c1/C=C1\NC(=S)NC1=O	-10	2	-6	0.92	1	-0.021	.
Cc1cccc2cc(CN(CC3CCCO3)C(c3nnnn3Cc3ccco3)C(C)C)c(=O)[nH]c12 (stereo not given)	-2	3	14	-3*	0	0.78	0.071
CCCCCCN1C=CC=C/C1=C/C=C(C#N)C#N	-18	5	6	-6.9*	1	-3.4	0.046*
O=C(NC(=S)Nc1ccccc1F)c1ccc(Br)o1	-1	1	-12	.	-3	i	0.14*

Screening results: PubChem, several laboratories
